From PubChem BioAssay (EPA / NIEHS) come the findings set out here.

Molecules are shown by their SMILES. The source holds several records for some structures; these can differ, active in one and inactive in another. Calls of active or inactive are those of the source. Rule for the calls: active = hit-call score of the fitted dose curve at least 0.9, where 1 is the maximum; inactive = score below 0.9.

Read-out in this assay: MYC, MYC (gene 4609)
Kind of assay: LTEA_HepaRG_MYC: Life Technologies and Expression Analysis (LTEA) Assay for MYC using HepaRG (AID 2283518). The note with it: mRNA level, 48 h; actives raise or lower the signal. The method, then: LTEA_HepaRG is a cell based, multiplexed-readout assay that uses HepaRG, a human liver cell line, with measurements taken at 48 hours after chemical dosing on a 96-well plate.LTEA_HepaRG_MYC is one of 102 assay component(s) measured in the LTEA HepaRG cell culture assay. It is a marker of Cell proliferation, survival, death.Data from the assay component LTEA_HepaRG_MYC was analyzed into 1 endpoint. This assay endpoint, LTEA_HepaRG_MYC, was analyzed with bidirectional fitting relative to DMSO as the negative control and baseline of activity. Using a type of inducible reporter, measures of mRNA induction for gain or loss-of-signal activity can be used to understand regulation of transcription factor activity. To generalize the intended target to other relatable targets, this assay endpoint is annotated to the dna binding intended target family, where the subfamily is basic helix-loop-helix leucine zipper.
A total of 1060 chemcials from the ToxCast library were tested in eight-point concentration-response experiments. Cell culture and cytotoxicity assays were conducted at Thermo Fisher Scientific's Custom Services facility (Madison, WI). A single lot of human HepaRG cells (Thermo Fisher Scientific, Frederick, MD) was used for the cell culture experiments. 96-well format collagen type I coated plates of human HepaRG cells were prepared using established methods. Briefly, cryopreserved HepaRG cells were thawed, plated at a density of approximately 100,000 cells/well in HepaRG Thaw, Plate, and General Purpose media (HPRG770, Thermo Fisher Scientific), and incubated for 48 hours. 0.5% DMSO was selected as vehicle control to balance the requisite need of DMSO in HepaRG cultures to maintain differentiation (for example, baseline metabolism, proportions of hepatocytes vs. cholangiocytes), while enabling further hepatic receptor pathway activation (for example, PXR and CAR) in response to chemical exposure. 48 hours after plating, the culture medium was replaced with HepaRG Serum-Free Incudtion Media. Cells were exposed to each test chemical in duplicate and maintained in CO2 incubators for another 48 hours. Chemical plates were thawed to room temperature and 200x concentrations of treatment groups were prepared. 8-point conentration-reponse curves were made with the highest exposure at 100 uM, followed by half-log dilutions, all in 0.5% DMSO. Each test plate contained variouse controls, induction positive controls (1mM phenobarbital), cytotoxicity positive controls ([…] aflatoxin B1), vehicle controls (0.5% DMSO), and total lysis controls (0.5% DMSO). Cell morphology images were taken using an Essen IncuCyte FLR automated microscope, with six 96-well plates imaged in about 24 minutes. Images were captured and exported and JPEG files. Spent culture media was transfered to black-well plates for the LDH assay, and remaining media was sorted at -80 C for later use. Cells were treated with RLT buffer and frozen until shipped for gene expression analysis. Total RNA was isolated from the cell suspension in 75 uL of Buffer RLT (Qiagen, Germantown, MD 20874) by Quintiles/Expression Analysis (Durham, NC) using a custom isolation procedure. Total RNA from each plate well was transferred to a preamplification plate. Fluidigm's 96.96 Dynamic ArrayTM (Fluidigm, Amsterdam, the Netherlands) technology was used for gene expression analyses by quantitative reverse transcription polymerase chain reaction (qRT-PCR, performed by Quintiles/Expression Analysis, Durham, NC)89. Standard TaqManTM Assays (Applied Biosystems/ThermoFisher Scientific, Foster City, CA) were used to assess the expression of 93 genes selected based on their selectivity and sensitivity to important hepatic receptors known to be modulated by environmental chemicals; importance in human hepatocyte functionality; and hepatotoxicity. […]
As for `CC(C)(C)C(O)C(Oc1ccc(Cl)cc1)n1cncn1` (stereo not given), the call was inactive. `CC1(c2ccc(Oc3ccccc3)cc2)OC(=O)N(Nc2ccccc2)C1=O` (stereo not given): the AC50 is 10.2 µM (active). Turning to `O=[N+]([O-])/N=C1\NCCN1Cc1ccc(Cl)nc1`, the outcome was inactive. As for `CCN(CC)C(=O)SCc1ccc(Cl)cc1`, the compound was called inactive. In the case of `Oc1cc(Cl)ccc1Oc1ccc(Cl)cc1Cl`, the compound was classed as inactive and the AC50 is 83.5 µM (active). For `CNC(=O)CSP(=S)(OC)OC`, the call was inactive.

As for `CCCN(CCOc1c(Cl)cc(Cl)cc1Cl)C(=O)n1ccnc1`, the AC50 is 39.5 µM (active). Consider `O=C(O)CCCOc1ccc(Cl)cc1Cl`, for which the call was inactive. In the case of `C[C@H]1[C@H](c2ccc(Cl)cc2)SC(=O)N1C(=O)NC1CCCCC1`, the AC50 is 71.1 µM (active).

As for `O=C(O)COc1ccc(Cl)cc1Cl`, the result was inactive. Regarding `CNC(=O)/C=C(\C)OP(=O)(OC)OC`, the compound was called inactive.

For `Oc1ccc(Cl)cc1Cc1ccccc1`, the result was inactive. Take `CC(C)(C)C(O)/C(=C\c1ccc(Cl)cc1Cl)n1cncn1` (stereo not given): the compound was classed as inactive. Turning to `Cc1[nH]c(=O)n(C(C)(C)C)c(=O)c1Cl`, the compound was classed as inactive. Consider `CC(C)OC(=O)Nc1cccc(Cl)c1`, for which the result was inactive.

Take `COP(=S)(OC)Oc1ccc(SC)c(C)c1`: the compound was called inactive. Turning to `O=C(O)C(F)(F)C(F)(F)C(F)(F)C(F)(F)C(F)(F)C(F)(F)C(F)(F)F`, the result was inactive. On to `CNC(=O)Oc1cccc(N=CN(C)C)c1`, for which the result was inactive. In the case of `N#Cc1c(Cl)c(Cl)c(Cl)c(C#N)c1Cl`, the AC50 was 50 µM (active). For the compound `CC(C)N(C(=O)COc1nnc(C(F)(F)F)s1)c1ccc(F)cc1`, the outcome was inactive. For `COP(=O)(OC)OC=C(Cl)Cl`, the call was inactive. Take `CCOC1Oc2ccc(OS(C)(=O)=O)cc2C1(C)C` (stereo not given): the AC50 is 77.7 µM (active). `O=C(Nc1ccccc1)Nc1cnns1`: the concentration at half-maximal activity (AC50) was 87.7 µM (active). On to `CN1CSC(=S)N(C)C1`, for which the call was inactive.

Turning to `CCc1ccc(C(=O)NN(C(=O)c2cc(C)cc(C)c2)C(C)(C)C)cc1`, the compound was classed as inactive. Take `Clc1ccccc1-c1nnc(-c2ccccc2Cl)nn1`: the outcome was inactive. Consider `CCOCN(C(=O)CCl)c1c(C)cccc1CC`, for which the call was inactive. `ClC1C(Cl)C(Cl)C(Cl)C(Cl)C1Cl` (stereo not given): the result was inactive. Consider `COc1nn(CSP(=S)(OC)OC)c(=O)s1`, for which the compound was classed as inactive. With `CCC(C)Nc1c([N+](=O)[O-])cc(C(C)(C)C)cc1[N+](=O)[O-]` (stereo not given), the call was inactive.

As for `CCC(C)(C)C(=O)OC1=C(c2ccc(Cl)cc2Cl)C(=O)OC12CCCCC2`, the outcome was inactive.

As for `CC[C@H](C)[C@H]1O[C@]2(C=C[C@@H]1C)C[C@@H]1C[C@@H](C/C=C(\C)[C@@H](O[C@H]3C[C@H](OC)[C@@H](O[C@H]4C[C@H](OC)[C@@H](O)[C@H](C)O4)[C@H](C)O3)[C@@H](C)/C=C/C=C3\CO[C@@H]4[C@H](O)C(C)=C[C@@H](C(=O)O1)[C@]34O)O2` (tested in a mixture with another compound), the half-maximal activity concentration (AC50) is 13.9 µM (active). Still for that read-out and setting: the figure for `O=S1OCC2C(CO1)C1(Cl)C(Cl)=C(Cl)C2(Cl)C1(Cl)Cl` (stereo not given) is 77.5 µM (active). Take `OCCOc1ccccc1`: the call was inactive.

For `O=[N+]([O-])c1c(Cl)c(Cl)c(Cl)c(Cl)c1Cl`, the call was inactive.

As for `C#CCN1C(=O)COc2cc(F)c(N3C(=O)C4=C(CCCC4)C3=O)cc21`, the compound was classed as inactive.

Regarding `CCCN(CCC)c1c([N+](=O)[O-])cc(C(F)(F)F)cc1[N+](=O)[O-]`, the compound was classed as inactive. Regarding `CC1(C)C(C=C(Cl)Cl)C1C(=O)OC(C#N)c1ccc(F)c(Oc2ccccc2)c1` (stereo not given), the result was inactive.

As for `O=C1c2ccccc2C(=O)N1SC(Cl)(Cl)Cl`, the compound was classed as inactive.
